Measurements from PubChem BioAssay AID1439 (NMMLSC, 2008).
Screen size: about 220,000 compounds; about 770 (0.35%) were called active. Roughly 15% stayed inconclusive and do not appear here. The sample holds actives, similar compounds and a random draw of the others, so the mix is not that of the screen. Values without a mark were called inactive. No stated cut-off is given here; in the data, active means binding response below about 49% or above about 150%; inconclusive means no clear call, values can overlap the other calls; inactive means in between.

Molecular target: Guanine nucleotide-binding protein G(o) subunit alpha (Homo sapiens) (UniProt P09471)
Sequence (P09471 whole entry, looked up): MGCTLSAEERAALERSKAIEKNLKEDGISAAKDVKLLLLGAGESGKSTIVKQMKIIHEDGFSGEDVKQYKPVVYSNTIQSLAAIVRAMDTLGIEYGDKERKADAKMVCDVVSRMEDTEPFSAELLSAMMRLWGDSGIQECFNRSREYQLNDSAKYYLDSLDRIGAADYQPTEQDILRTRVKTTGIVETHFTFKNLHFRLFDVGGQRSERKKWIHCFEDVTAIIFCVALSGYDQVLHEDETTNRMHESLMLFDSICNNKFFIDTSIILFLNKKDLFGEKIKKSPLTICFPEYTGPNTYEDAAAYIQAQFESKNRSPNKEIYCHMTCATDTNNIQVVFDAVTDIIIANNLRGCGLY
Test: compounds changing RGS7 association with Galphao – biochemical, multiplexed bead flow cytometry, primary screen (AID 1439);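 further: fluorescent Galphao held in activated GDP-AlF4 state binding bead-coupled RGS7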
Details: at 10 µM, actives lie on both sides

SMILES | binding response (% of control)
CC(C)N1CCC(N2CCN(Cc3cccnc3)CC2CCO)CC1 (stereo unspecified) | 100%
Cc1ccc(N(CC(O)CN2CCCC2)S(=O)(=O)c2ccccc2)cc1 (stereo unspecified) | 99.4%
O=C(COc1ccc(Cl)cc1)N1CCN(c2cccc(C(F)(F)F)c2)CC1 | 104%
Cc1cccc(N2CCN(Cc3c(C)n(C)n(-c4ccccc4)c3=O)CC2)c1C | 103%
COc1ccc2oc(=O)c(C(=O)N3CCCC3)cc2c1 | 101%
CCc1nnc(NS(=O)(=O)c2ccc(NC(=S)NC(=O)c3cccs3)cc2)s1 | 96.9%
COc1ccc(CC(=O)n2nc(-c3cccnc3)nc2N)cc1 | 97.3%
CCC(=O)Nc1nc(OC)cc(OC)n1 | 99.2%
O=S1(=O)CCC(NC(=S)SCc2ccccc2Br)C1 (stereo unspecified) | 97.5%
Cc1c(-c2cccc(Cl)c2)nc2ccccc2c1C(=O)OCC(=O)N(C)C1CCS(=O)(=O)C1 (stereo unspecified) | 97%
CC(=O)N1CCc2cc(Br)cc(S(=O)(=O)CCC(=O)Nc3c(C)n(C)n(-c4ccccc4)c3=O)c21 | 98.9%
CCN(CC)CCOc1ccc2c(c1)C(=NNC(=O)c1ccccn1)c1cc(OCCN(CC)CC)ccc1-2 | 216% (active)
CN(C)S(=O)(=O)Oc1ccccc1C(=O)Nc1ccccc1Cl | 223% (active)
CCOc1cc(NC(=O)c2ccccn2)c(OCC)cc1NC(=O)c1ccc(OC)cc1 | 107%
CCn1ccnc1CN(C)Cc1nc(-c2ccc3c(c2)OCO3)no1 | 96.5%
Cc1cc(C)nc(/N=C2\NC(=O)CC(C(=O)O)N2c2ccc(Cl)cc2Cl)n1 (stereo unspecified) | 170% (active)
COC(=O)c1ccccc1OCC(=O)N1CCN(c2ccc(Cl)cc2)CC1 | 290% (active)
Cc1ccc(N2C(=O)C3C(c4ccccc4)(C2=O)C3(c2ccccc2)c2ccccc2)cc1 (stereo unspecified) | 14.4% [inhibitor] (active)
CC(C)(O)C#Cc1ccc(C(=O)N2CCC(C(N)=O)(N3CCCCC3)CC2)cc1 | 101%
N#Cc1nc(-c2ccc(OCc3ccccc3)cc2)oc1NCCCN1CCOCC1 | 97.2%
Cc1cc(C)n(-c2ccc(Cl)c(C(=O)O)n2)n1 | 96.7%
CCCn1c(SCC(=O)N2CCc3ccccc32)nnc1-c1ccncc1 | 96%

SMILES | binding response (% of control)
CC1=CC=CN2C1=NC(=O)CC2(C)C(=O)N(CC(=O)NC1CCCC1)c1ccccc1C (stereo unspecified) | 104%
Cc1ccccc1CN1CCN(C(=O)c2cccc(F)c2)CC1 | 105%
O=C(CCn1ccc([N+](=O)[O-])n1)Nc1nccs1 | 97.4%
CCCCOC(=O)Cn1c(=O)n(CC(=O)OCCCC)c2cc(C)ccc21 | 103%
CN(C)CCn1c(=S)[nH]c2ccc(Cl)cc2c1=O | 97.9%
Cc1cc(NC(=O)COc2ccc(Cl)cc2Cl)n(CCC#N)n1 | 93.9%
O=C(CSc1ccc2nnc(-c3ccccc3)n2n1)N1CCCc2ccccc21 | 207% (active)
CC(C)(C)C(=O)CN1C2=NCCN2c2ccccc21 | 109%
CCN(CC)S(=O)(=O)c1ccc(N2CCCC2)c(NS(=O)(=O)c2cccs2)c1 | 103%
CCn1cc(C(=O)NCCCN2CCCCCC2)c(=O)c2cc(S(=O)(=O)N3CCc4ccccc4C3)ccc21 | 103%
O=C(Nc1cccc(F)c1)c1ccc(S(=O)(=O)N2CCCC2)cc1 | 97.7%
O=C(Nc1ccccc1)c1cccnc1Nc1ccccc1 | 99.9%
CC(=O)Nc1nc(N(C)C)nc(N(C)C)n1 | -0.2% [inhibitor] (active)
Cc1ccccc1NC(=O)Cn1c(=O)n(CC2CCCO2)c(=O)c2ccccc21 (stereo unspecified) | 106%
N#Cc1nc(Cc2ccccc2)oc1NCCc1ccccc1 | 102%
COC(=O)Cn1cc(/C=C/[N+](=O)[O-])c2ccccc21 | 102%
S=C1Nc2cc(Cl)ccc2Sc2ccccc21 | 100%
Fc1ccc(COc2cccc(-c3n[nH]c(=S)o3)c2)cc1 | 103%
O=C(NC1CC1)c1ccc2c(c1)NC(=O)c1ccccc1S2 | 191% (active)
CCC(=O)OCCNc1nc(-c2ccccc2)nc2ccccc12 | 110%
Cc1cc(C)n(CC(O)CN(c2ccccc2)S(=O)(=O)c2ccc3ccccc3c2)n1 (stereo unspecified) | 1.45% [inhibitor] (active)
O=C(NCc1ccco1)C(=O)c1cn(CC(=O)N2CCCCCC2)c2ccccc12 | 93.9%

SMILES | binding response (% of control)
Cc1cccc(NC(=S)N2CCCC(c3nc4ccccc4[nH]3)C2)c1 (stereo unspecified) | 106%
O=C(NC1CCCC1)C(c1ccc(N2CCOCC2)cc1)N(C(=O)c1ccco1)c1ccccc1F (stereo unspecified) | 95.4%
O=C(NC1CC1)c1cccc(Br)c1 | 102%
Cc1ccc(NC(=O)c2cccnc2C(=O)Nc2ccc(C)cc2)cc1 | 106%
COc1ccc(OC)c(/C=N/NC(=O)CSc2nnc(C)n2-c2ccccc2)c1 | 105%
O=C(OCC(=O)N1CCOCC1)c1ccc(N2CCOCC2)c([N+](=O)[O-])c1 | 102%
COCCNc1nc2nonc2nc1N(C)Cc1ccc(C)cc1 | 101%
S=C(Nc1cccc(Br)c1)N1CCn2cccc2C1c1cccnc1 (stereo unspecified) | 102%
O=C(Nc1ccc(-n2ccnc2P(=O)(O)c2ccccc2)cc1)c1ccccc1Br | 152% (active)
Cc1ccc(N=Nc2c(C)[nH]n(-c3ccccc3)c2=O)cc1 | 100%
CC1CC(C)CN(CCC(=O)Nc2ccc3c(c2)CCC3)C1 (stereo unspecified) | 104%
COCCN(CCOC)S(=O)(=O)c1ccc(/C(O)=C(\C#N)c2nc3ccccc3[nH]2)cc1 | 104%
CSc1ccc(C(=O)C2CCCN(C(=O)c3ccc(C)nc3)C2)cc1 (stereo unspecified) | 96%
O=C(OCC1O[C@@H](OC(=O)c2cc(O)c(O)c(O)c2)[C@@H](OC(=O)c2cc(O)c(O)c(O)c2)[C@@H](OC(=O)c2cc(O)c(O)c(O)c2)[C@@H]1OC(=O)c1cc(O)c(O)c(O)c1)c1cc(O)c(O)c(O)c1 (stereo partly specified) | 20.5% [inhibitor] (active)
OCCC1CN(Cc2cccc(OC3CCCC3)c2)CCN1Cc1ccsc1 (stereo unspecified) | 102%
O=C(CSc1nnc(-c2cccs2)n1Cc1ccccc1)N1CCc2ccccc2C1 | 102%
Cc1ccccc1CS(=O)(=O)CC1(O)CCN(C(=O)c2cccc(C(F)(F)F)c2)CC1 | 157% (active)
CN1CCN(CCCCOc2ccccc2-c2ccccc2)CC1 | 102%
COc1ccccc1NC(=O)CCCc1c[nH]c2ccccc12 | 312% (active)
COC(=O)c1cc2n(n1)CCCNC2=O | 106%
CC(Nc1nc(N2CCOCC2)nc2ccccc12)c1ccccc1 (stereo unspecified) | 103%
O=C(CN1C(=O)NC2(CCCCCC2)C1=O)NC1CC1 | 123%
